SMN2 splice up: qHTS Assay for Enhancers of SMN2 Splice Variant Expression; HEK293 SMN2-luciferase splicing reporter, luminescence, 30-36 h; AID 1458, 2008; Potency, µM (top dose mostly 46.1 µM), inactives show at the highest dose activity change, positive = activation, hits mostly activators; actives 2.8% (n = 210,000); also: % of control where 0% means no effect; nearly all actives have a fitted effect of over 55% in size
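HEK293 cells carry an SMN2 minigene-luciferase reporter in which exon 7 inclusion puts luciferase in frame. Cells were seeded at 2000 cells/well, attached for 10-12 hours, then exposed to compounds for 30-36 hours at 37C before ONE-Glo luminescence.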
Rab9 promoter act: qHTS Assay for Rab9 Promoter Activators; Potency, µM (titrated, usually from 9.22 µM), for inactives: at the highest dose activation, negative = inhibition, usual class: activators; actives 2.8% (n = 320,000); Huh7 Rab9 promoter-luciferase reporter, luminescence, 24 h; also: % of control where 0% means no effect; nearly all actives have a fitted effect of over 60% in size
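Using Huh7 cells stably transfected with Rab9 promoter–luciferase, compounds were incubated 24 h at 37 °C, 5% CO2; luciferase luminescence was read 10 min after reagent addition.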
KinaseGlo FLuc: Counterscreen for Luciferase (Kinase-Glo TM) Inhibition. actives 0.28% (n = 200,000). Potency, µM (series often up to 38.3 µM), for inactives: at the top dose activity change, negative = inhibition, most hits filed as inhibitors. Kinase-Glo luciferase, ATP luminescence, 8 min. AID 1379, 2008; also: % is scaled to controls: 0 for no effect and ±100 for the full control effect; nearly all actives have a fitted effect of over 60% in size
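Recombinant Kinase-Glo luciferase, 10 uM ATP (linear range), luciferin; imidazole pH 7.2 / KCl / MgCl2 / Tween / BSA buffer; 8 min RT; luminescence.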
ELG1 genotoxic: qHTS screen for small molecules that induce genotoxicity in human embryonic kidney (HEK293T) cells expressing luciferase-tagged ELG1; HEK293T ELG1-luciferase reporter, luminescence, 16 h; Potency, µM (highest dose often 46 µM), for the others: at the top dose activity change, positive = activation, most hits filed as activators; actives 1.3% (n = 330,000); also: % of control where 0% means no effect; nearly all actives have a fitted effect of over 60% in size
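ELG1-luciferase HEK293T cells, 2,000/well; compound pinned in; 16 hr, 37 °C, 5% CO2; ONE-Glo, 30 min RT; luminescence on CCD imager.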
NPC1 promoter act: qHTS Assay for NPC1 Promoter Activators; actives 2.4% (n = 320,000); Huh7 NPC1 promoter luciferase reporter, 24 h; Potency, µM (doses to about 9.22 µM), without a hit: top-dose activation, hits mostly activators; AID 485313, 2010; also: % of control where 0% means no effect; nearly all actives have a fitted effect of over 60% in size
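Readout is luciferase luminescence, reflecting NPC1 promoter activation in stably transfected Huh7 cells after 24 h compound exposure at 37 °C in reduced-serum medium with 10% FBS.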
FLuc counter: qHTS profiling assay for firefly luciferase inhibitor/activator using purifed enzyme and Km concentrations of substrates (counterscreen for miR-21 project); actives 6.9% (n = 360,000); AID 588342, 2011; Luciferin 4-monooxygenase (Photinus pyralis), P08659; Potency, µM (titrated, usually from 57.5 µM), without a hit: top-dose activity change, negative = inhibition, most hits filed as inhibitors; purified FLuc, Km substrates, luminescence inhibition;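 also: plate controls were vehicle for no effect and reference inhibitor for full effect; nearly all actives have a fitted effect of over 55% in size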
Target sequence (P08659 whole entry, looked up): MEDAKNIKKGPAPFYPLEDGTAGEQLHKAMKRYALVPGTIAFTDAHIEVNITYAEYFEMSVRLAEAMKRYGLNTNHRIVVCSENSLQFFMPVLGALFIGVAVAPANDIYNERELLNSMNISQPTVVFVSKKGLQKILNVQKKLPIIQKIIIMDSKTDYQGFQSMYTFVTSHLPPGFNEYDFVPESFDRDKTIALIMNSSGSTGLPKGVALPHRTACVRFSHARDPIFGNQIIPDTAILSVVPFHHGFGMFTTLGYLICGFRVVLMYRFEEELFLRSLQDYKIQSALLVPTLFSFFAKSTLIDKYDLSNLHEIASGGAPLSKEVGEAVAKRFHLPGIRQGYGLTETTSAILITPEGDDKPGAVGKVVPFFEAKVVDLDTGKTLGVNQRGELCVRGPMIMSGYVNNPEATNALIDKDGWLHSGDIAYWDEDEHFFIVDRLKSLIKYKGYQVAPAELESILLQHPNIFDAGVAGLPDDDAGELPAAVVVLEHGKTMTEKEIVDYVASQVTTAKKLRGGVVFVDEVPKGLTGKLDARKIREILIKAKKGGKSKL
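Biochemical qHTS of compounds, final roughly 60 µM downward over six points, against 10 nM purified firefly luciferase using Km concentrations of substrates (10 uM D-luciferin, 10 uM ATP) in Tris acetate pH 7.5 buffer; luminescence output.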
* marks the source's active call; other numbers are inactive results; [ ] = dose if it differs, or a comment. Compounds with a hit are over-represented: about 7.4% of the library has one in this group of screens. Calls follow the shape of the dose curve; as a rule, active = well fitted curve in the direction sought with a large enough effect; inconclusive = small, poorly fitted or top-dose-only effect, or another doubt; inactive = no such curve, though single readings can be large; an effect the other way counts as inactive or inconclusive. Potency is read from the fitted curve at half-maximal effect.

`COC(=O)c1c(NC(=O)c2cc(=O)c3ccc(C)c(C)c3o2)sc2c1CCCC2` gave SMN2 splice up 5% and FLuc counter 6%.
Cc1cccc(/C=N/Nc2nncc3ccccc23)c1 was read as SMN2 splice up 2.5µM*, Rab9 promoter act 0.32µM*, KinaseGlo FLuc inconclusive, ELG1 genotoxic 0.46µM*, NPC1 promoter act 0.56µM* and FLuc counter 0.85µM*.
For Cc1cccc(Nc2ccc(NCc3ccccc3)nn2)c1 the results were SMN2 splice up 19%, Rab9 promoter act inconclusive, KinaseGlo FLuc 0%, ELG1 genotoxic 1%, NPC1 promoter act inconclusive and FLuc counter 15µM*.
Screening CSc1ccc(/C=N/NC(=O)c2cccc(O)c2)cc1 returned SMN2 splice up inconclusive, Rab9 promoter act 3.5µM*, KinaseGlo FLuc inconclusive, ELG1 genotoxic inconclusive, NPC1 promoter act inconclusive and FLuc counter 4.3µM*.
COc1ccc(NC(=O)COC(=O)COc2cccc3c2OC(C)(C)C3)cc1 was read as Rab9 promoter act -3%, ELG1 genotoxic -3%, NPC1 promoter act 1% and FLuc counter 4%.
Screening CCOc1ccc(NC(=O)Nc2cnccn2)cc1 returned SMN2 splice up inconclusive, Rab9 promoter act inconclusive, KinaseGlo FLuc -4%, ELG1 genotoxic 7%, NPC1 promoter act 12% and FLuc counter inconclusive.
Screening Cc1cccc(NC(=O)c2c(C)nn(-c3ccccc3)c2Cl)c1 returned SMN2 splice up 19%, Rab9 promoter act inconclusive, KinaseGlo FLuc 2%, ELG1 genotoxic 11%, NPC1 promoter act inconclusive and FLuc counter 13µM*.
Screening Cc1ccc2c(=O)cc(C(=O)Nc3c(C)n(C)n(-c4ccccc4)c3=O)oc2c1 returned SMN2 splice up -9% and FLuc counter 2%.
Screening COc1ccc(OC)c(NC(=O)c2ccc3c(c2)OCO3)c1 returned Rab9 promoter act 13%, ELG1 genotoxic 8%, NPC1 promoter act 15% and FLuc counter 21µM*.
COc1ccc(-c2nc(C)c(CCNC(=O)c3cccc(C)c3)s2)cc1OC was read as FLuc counter 24µM*.
For CNC(=O)c1ccc2snnc2c1 the results were SMN2 splice up 2%, Rab9 promoter act -2%, KinaseGlo FLuc 1%, ELG1 genotoxic -7%, NPC1 promoter act -1% and FLuc counter -1%.
Screening Brc1ccc(-c2nc(-c3ccccc3)no2)o1 returned SMN2 splice up 18µM*, Rab9 promoter act 2.5µM*, KinaseGlo FLuc -10%, ELG1 genotoxic 8.2µM*, NPC1 promoter act 3.5µM* and FLuc counter 12µM*.
Screening Cc1ccc(C(=O)CN2C(=O)c3ccccc3S2(=O)=O)cc1 returned Rab9 promoter act -40%, ELG1 genotoxic -6%, NPC1 promoter act -37% and FLuc counter inconclusive.
`O=C(/C=C/c1ccco1)c1ccc(O)cc1` gave SMN2 splice up 6%, Rab9 promoter act inconclusive, KinaseGlo FLuc -10%, ELG1 genotoxic inconclusive, NPC1 promoter act 13% and FLuc counter 13µM*.
CC(C)(C)c1ccc(-c2noc(C(=O)NN)n2)cc1 was read as Rab9 promoter act 18%, ELG1 genotoxic 1%, NPC1 promoter act 23% and FLuc counter inconclusive.
Screening N/C(=N\OC(=O)c1ccco1)c1cccc([N+](=O)[O-])c1 returned Rab9 promoter act 17%, KinaseGlo FLuc -6%, ELG1 genotoxic inconclusive, NPC1 promoter act 21% and FLuc counter 24µM*.
Screening O=C(C1COc2ccccc2O1)N1CCc2ccccc21 (stereo not given) returned SMN2 splice up 11%, Rab9 promoter act 3.5µM*, KinaseGlo FLuc -3%, ELG1 genotoxic inconclusive, NPC1 promoter act 3.5µM* and FLuc counter 21µM*.
Screening CC(=O)Nc1ccc(S(=O)(=O)N2CCc3nc(COc4ccccc4)c4c(c3C2)CO[C@@H](C)C4)cc1 returned SMN2 splice up 1%[9.22 µM] and KinaseGlo FLuc -6%[7.66 µM].
For COc1ccc(/C=N/NC(=O)c2ccc(-c3ccccc3)cc2)cc1O the results were SMN2 splice up -6%, Rab9 promoter act -5%, KinaseGlo FLuc 1%, ELG1 genotoxic -3%, NPC1 promoter act 1% and FLuc counter inconclusive.
`C#CC(N)CCC(=O)O` (stereo not given) gave SMN2 splice up 6%, Rab9 promoter act -2%[46.1 µM], KinaseGlo FLuc -1% and NPC1 promoter act 1%[46.1 µM].
For N/C(=N\OC(=O)CCCc1ccccc1)c1ccccc1 the results were Rab9 promoter act 17%, ELG1 genotoxic inconclusive, NPC1 promoter act 9% and FLuc counter 4.8µM*.
Screening Cc1nc(N2CCOCC2)c2nc(-c3ccccc3)n(CCN3CCOCC3)c2n1 returned SMN2 splice up 9% and KinaseGlo FLuc -6%.
`CCOC(=O)Cc1csc(NC(=O)c2cc(C)cc(C)c2)n1` gave SMN2 splice up -10%, Rab9 promoter act -8%, KinaseGlo FLuc -3%, ELG1 genotoxic -6%, NPC1 promoter act -2% and FLuc counter -18%.
Screening Cc1ccc(NC(=O)CCSc2ccccn2)cc1 returned SMN2 splice up 14µM*, Rab9 promoter act 3.2µM*, KinaseGlo FLuc -4%, ELG1 genotoxic inconclusive, NPC1 promoter act 3.5µM* and FLuc counter 6µM*.
For Cc1sc(N)nc1-c1ccc(Oc2ccccc2)cc1 the results were Rab9 promoter act 29%, ELG1 genotoxic inconclusive, NPC1 promoter act 18% and FLuc counter 24µM*.
Screening CCOC(=O)N1CCN(Cc2nc3cc(NC(=O)c4ccc([N+](=O)[O-])cc4)ccc3n2C(C)C)CC1 returned FLuc counter -1%.
`CC(=O)NC(c1ccco1)c1cc(Cl)c2ccc(N(C)C)nc2c1O` (stereo not given) gave Rab9 promoter act 7%, NPC1 promoter act 5% and FLuc counter -22%.
For O=C(NC1CCN(Cc2ccccc2)C1)c1ccc(Cc2nc3ccccc3[nH]2)cc1 (stereo not given) the results were KinaseGlo FLuc -1%.
